# Screening results deposited in PubChem by The Scripps Research Institute Molecular Screening Center.
# LYPLA2 counter = blocks human lysophospholipase 2, a PME1 counter-screen | O95372 | recombinant LYPLA2, FP-Rh probe fluorescence polarization | inhibition, % at 5.9 µM | 320,000 tested, 0.38% active;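 active = inhibition above the screen-wide mean plus 3 SD, limit set per campaign, cut at about 26% in these data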;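 also: 0% = LYPLA2 with DMSO and 100% = wells lacking LYPLA2 enzyme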
# Fam108B inh = counter-screen for RBBP9 inhibitors: inhibitors of mouse Fam108B. recombinant Fam108B, FP-Rh probe fluorescence polarization. 300,000 tested, 0.33% active. inhibition, % at 9.51 µM;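 active = inhibition above the screen mean inhibition plus 3 SD, computed separately per campaign, cut at about 18% in these data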;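 also: inhibitors lower polarization as less probe binds the enzyme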
# GSTO1 counter = blocks human GSTO1 in RBBP9 counter-screen | P78417 | recombinant GSTO1, activity-based probe fluorescence polarization | inhibition, % at 5.96 µM | 300,000 tested, 1.1% active | AID 1974;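 active = inhibition above the campaign mean inhibition plus 3 SD, cut at about 35% in these data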;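 also: 0% = GSTO1-1 with DMSO and 100% = wells lacking GSTO1-1 enzyme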
# PAD4 inh = inhibitors of human PAD4; inhibition, % at 6.36 µM; recombinant PAD4, RCA probe fluorescence polarization; 330,000 tested, 0.41% active;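 active = percent inhibition above a cutoff equal to the mean of all tested compounds plus 3 SD, cut at about 15% in these data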;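 also: 0% = PAD4 with RCA probe and DMSO and 100% = probe without PAD4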
# PME-1 primary = PME-1 (human) inhibition | Q9Y570 | recombinant PME-1, FP-Rh probe fluorescence polarization | inhibition, % at 5.9 µM | 320,000 tested, 0.53% active | AID 2130;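 active = inhibition above the campaign mean of all compounds plus 3 SD, cut at about 26% in these data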;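 also: competitive labeling of PME-1 active site by serine hydrolase directed probe; 0% = PME-1 with DMSO and 100% = wells lacking PME-1 enzyme; inhibitors block probe labeling so polarization falls and inhibition rises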
# Target sequence (Q9Y570 whole entry, looked up): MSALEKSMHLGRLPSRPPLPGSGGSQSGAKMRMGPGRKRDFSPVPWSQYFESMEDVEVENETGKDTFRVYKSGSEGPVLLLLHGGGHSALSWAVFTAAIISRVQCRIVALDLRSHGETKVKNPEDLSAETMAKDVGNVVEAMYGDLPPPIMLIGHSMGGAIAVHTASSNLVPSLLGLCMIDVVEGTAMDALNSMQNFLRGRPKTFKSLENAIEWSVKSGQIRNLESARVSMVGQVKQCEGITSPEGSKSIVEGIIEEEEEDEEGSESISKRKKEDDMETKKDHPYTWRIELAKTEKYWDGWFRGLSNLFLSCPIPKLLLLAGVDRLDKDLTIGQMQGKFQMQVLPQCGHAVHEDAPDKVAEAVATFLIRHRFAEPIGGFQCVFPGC
# LYPLA1 inh = counter-screen for PME1 inhibitors: inhibitors of human LYPLA1; O75608; 320,000 tested, 0.16% active; inhibition, % at 5.9 µM; recombinant LYPLA1, FP-Rh probe fluorescence polarization;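 active = inhibition above the mean of all tested compounds plus 3 SD, set per campaign, cut at about 14% in these data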;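 also: inhibitors block serine hydrolase probe labeling of LYPLA1 so polarization falls; 0% = enzyme with DMSO and 100% = wells lacking LYPLA1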
# Target sequence (O75608 whole entry, looked up): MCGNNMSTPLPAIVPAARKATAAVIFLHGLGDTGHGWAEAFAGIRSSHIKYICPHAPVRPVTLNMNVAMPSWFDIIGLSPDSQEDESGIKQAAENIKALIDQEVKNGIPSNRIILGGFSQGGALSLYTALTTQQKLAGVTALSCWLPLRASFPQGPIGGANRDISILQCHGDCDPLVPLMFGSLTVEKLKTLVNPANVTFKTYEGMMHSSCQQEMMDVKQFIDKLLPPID
# Fam108b inh conf = Fam108b (mouse) hydrolase inhibition, confirmation assay; recombinant Fam108b, FP-Rh probe fluorescence polarization; shares compounds with Fam108B inh; 930 tested, 44% active; inhibition, % at 9.51 µM;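 active = inhibition above a limit from the primary screen, the mean over all compounds plus 3 SD, cut at about 19% in these data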;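 also: 0% = median of active Fam108b wells and 100% = catalytically dead S170A mutant; inhibitors free the probe so polarization falls as inhibition rises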
# Fam108b inh = mouse ABHD17B inhibition | shares compounds with Fam108B inh | recombinant Fam108b, gel-based ABPP, fluorophosphonate probe | inhibition, % at 20 µM | 260 tested, 44% active | AID 588649; in the data active = inhibition above about 40%
# * hit, by the source's call; / = no result shown. Compounds with a hit are over-represented: about 1.8% of the library has one in this group of screens.
SMILES,LYPLA2 counter,Fam108B inh,GSTO1 counter,PAD4 inh,PME-1 primary,LYPLA1 inh,Fam108b inh conf,others
COc1ccc(-c2nc3ccccc3nc2-c2ccc(OC)c(OC)c2)cc1OC,2,4,2,0,0,-6,/,
CCCN1CCc2c(sc(NC(=O)C3CCN(S(=O)(=O)c4cccs4)CC3)c2C(N)=O)C1,17,-3,5,-1,11,5,/,
O=C(Cn1ccn(-c2ccc(F)c(F)c2)c(=O)c1=O)NCCc1ccccc1,-8,-4,-1,-9,-16,-3,/,
O=C(N/N=C\c1c(O)ccc2ccccc12)c1ccc(O)cc1,-26,23*,-3,2,19,-15,-1,
O=[N+]([O-])c1ccc(-c2nc(-c3cccs3)c(-c3cccs3)[nH]2)cc1,-8,24*,-20,-19,42*,-22,20*,
COc1cc(CNC(C)c2ccccc2)cc(Br)c1OCc1ccccc1 (centres undefined),7,-7,-9,1,1,1,/,
O=C(CCc1ccncc1)NC1CCCc2c1cnn2-c1ccc(F)cc1F (centres undefined),-3,5,-8,-3,1,4,/,
Cc1ccc2nc(/C(C#N)=C\c3ccc(N4CCCCC4)c([N+](=O)[O-])c3)[nH]c2c1,15,31*,-10,-4,68*,-8,0,
CCOC(=O)N1CCN(c2c(NCCN3CCCCC3CC)c(=O)c2=O)CC1 (centres undefined),3,-2,3,-3,2,-1,/,
CC(C)CSC1=NSC2=NC(=O)/C(=C\c3coc4ccccc4c3=O)C(=N)N12,0,37*,-57,-27,22,6,40*,Fam108b inh=15
COc1cc(OC)cc(C(=O)N[C@H](C(=O)Nc2ccc3c(c2)OCO3)C(C)C)c1,5,2,7,2,-5,5,/,
CSC1=NSC2=NC(=O)/C(=C\c3coc4ccccc4c3=O)C(=N)N12,-6,31*,-31,-10,18,-8,54*,Fam108b inh=5
Nc1nn2cc(-c3ccc(Br)cc3)nc2c2ccccc12,-1,27*,-27,-1,-1,-8,3,
CC(C)c1ccc(-c2nc(N3CCCCC3)[nH]c(=O)c2C#N)cc1,-2,-2,2,-3,4,0,/,
N=c1oc2cc(O)ccc2cc1C(=O)Nc1ccc(Br)cc1,-3,33*,15,-7,9,6,164*,Fam108b inh=40*
CCn1c(O)c(N=NC(=O)c2ccc(CSc3nncn3C)cc2)c2ccccc21,-1,3,-2,-1,2,0,/,
CCCC(=O)c1ccc(N2CCN(C(=O)c3ccccc3)CC2)c(F)c1,16,3,0,-1,-1,4,/,
COc1ccc(-c2nc(-c3cccs3)c(-c3cccs3)[nH]2)cc1O,-2,30*,-9,-8,47*,-7,18,
COc1ccccc1NC(=O)COC(=O)c1cc2ccccc2cc1O,1,/,/,-1,-3,0,/,
COc1cc2c(c(OC)c1OC)-c1ccc(N(C)CC(OC)OC)c(=O)cc1[C@@H](NC(C)=O)CC2,5,19*,8,-2,5,-2,-7,
O=C1C(Nc2ccccc2)=CC(=NS(=O)(=O)c2cccs2)c2ccccc21,/,/,/,/,/,/,/,Fam108b inh=0
COC(=O)c1cc(C(=O)NCc2ccccc2)c(=O)[nH]c1C,-2,-1,1,4,-4,-6,/,
CCC1(CC)NC(=O)N(CC(=O)Nc2ccc(-n3cnnn3)cc2)C1=O,/,/,/,-1,/,/,/,
O=C(CCCN1C(=O)c2cccc3cccc(c23)C1=O)NCc1cccs1,-7,22*,4,-2,1,-5,27*,
Cc1ccc(-c2cc[n+](Cc3ccccc3)cc2)cc1,-2,3,3,-2,-1,0,/,
SMILES,LYPLA2 counter,Fam108B inh,GSTO1 counter,PAD4 inh,PME-1 primary,LYPLA1 inh,Fam108b inh conf,others
CCN(c1ccccc1)S(=O)(=O)c1ccc(NC(=O)c2nc(S(C)(=O)=O)ncc2Cl)cc1,-5,38*,-47,-2,17,-12,37*,Fam108b inh=80*
CCOc1ccccc1NC(=O)C1CCN(C(=O)Cc2ccccc2)CC1,-5,-5,-1,6,-8,-3,/,
COc1ccc(C(=O)NC(NC(=S)Nc2ccc(S(N)(=O)=O)cc2)C(Cl)(Cl)Cl)cc1 (centres undefined),-64,-17,-75,-9,-51,-42,/,
O=C(N/C(=C\c1ccccc1)C(=O)N1CCOCC1)c1ccco1,-4,42*,4,3,-12,-6,0,
CCN(CC)c1ccc(/C=N/NC(=O)c2c[nH]c3ccccc23)cc1,0,23*,-6,-5,20,2,-3,
Oc1cccc2cc3cccc(O)c3c(O)c12,-8,25*,26,-11,20,-22,4,Fam108b inh=55*
CN1C(=O)/C(=C/c2ccc(C(=O)Nc3ccc(O)cc3C(=O)O)cc2)SC1=S,-3,19*,17,5,35*,0,-12,
CCCCCCCCCCCCCCCC[N+](C)(C)CCN(Cc1ccc(OC)cc1)c1ncccn1,7,22*,4,8,6,-1,22*,
Oc1nc(Nc2cccc(Cl)c2)sc1/C=C1\C=Nc2ccccc21,-11,34*,-22,-4,49*,-3,33*,Fam108b inh=95*
COc1ccc(-c2cc(-c3ccc(OC)c(OC)c3)n[nH]2)c(O)c1,-1,20*,-20,0,11,-9,6,
O=[N+]([O-])c1cccc(N/N=C/c2cccc(O)c2O)c1,-3,26*,35*,-1,41*,-8,11,
Cc1cc(NC(=O)COC(=O)Cn2c(C)csc2=O)ccc1Br,-2,1,1,3,7,2,/,
Cc1sc2ncnc(N/N=C/c3ccccc3O)c2c1C,0,19*,-26,-3,17,-4,0,
COc1ccc(C2C(C(=O)/C=C/c3ccco3)=C(O)C(=O)N2CCN2CCOCC2)cc1 (centres undefined),-1,3,12,-3,-8,-3,/,
Brc1ccc(N/N=C(/N=Nc2nn[nH]n2)c2ccccc2)cc1,17,25*,25,0,51*,13,28*,
Cc1ccc(OCCNC(=O)c2cc(C3CC3)nc3c2cnn3C(C)C)cc1,-8,/,/,-4,-8,-4,/,
CCOC(=O)N1CCN(C(=O)COC(=O)c2ccc(O)cc2O)CC1,0,-7,-1,-1,-2,-3,/,
Cc1cc(C(=O)N/N=C/c2cc(N=Nc3ccccc3)ccc2O)n[nH]1,5,20*,0,-7,7,-9,11,
